# Screening data from PubChem.
# rCAG RNA binder – binders of r(CAG) RNA repeats, primary screen, biochemical, fluorescence; r(CAG) RNA repeat, TO-PRO-1 dye displacement fluorescence; AID 651821, 2012; inhibition, % at 3 µM; 370,000 compounds, 1.3% hits;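 active = inhibition above the plate cutoff, the mean of all test compounds on that plate plus 3 SD, cut at about 35% in these data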;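 note: 0% = DMSO alone and 100% = 100 µM mitoxantrone as full dye displacement; higher means more dye released from RNA so lower well fluorescence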
# NR3A LBD binder – binders of NR3A ligand-binding domain, primary screen, biophysical, differential scanning fluorimetry, uHTS; Glutamate receptor ionotropic, NMDA 3A (GRIN3A) ligand-binding domain; NR3A LBD differential scanning fluorimetry, Tm shift; 0% = protein alone, 100% = glycine-bound protein; Tm shift relative to glycine control, % at 25 µM; 340,000 compounds, 2.5% hits;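 active = melting temperature shift of at least 10% of the positive control shift, at one fixed dose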
# Myeloid diff 2 – induction of myeloid progenitor differentiation, primary screen, cell-based, flow cytometry, MLPCN library; ER-HoxA9 myeloid progenitors, lysozyme-GFP differentiation; calls only at 10 µM; 360,000 compounds, 1% hits; AID 624256, 2012;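 active = normalized GFP-positive differentiation at or above the plate's own cutoff, the solvent-only control mean plus 3 SD; inconclusive = no clear call, values can overlap the other calls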;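 note: cells exposed to compound for four days before flow analysis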
# MPTP block – mitochondrial permeability transition pore inhibitors, primary screen, biochemical, isolated mouse mitochondria, absorbance; Ca2+ swelling absorbance, 30 min; inhibition, % at 10 µM; 360,000 compounds, 1.4% hits;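 active = inhibition of 50% or more, scaled per plate between neutral and stimulator controls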;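 note: 0% = DMSO wells given calcium and 100% = 1 mM EGTA wells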
# FAS TE block – FAS thioesterase domain inhibitors, primary screen, biochemical, fluorescence intensity, uHTS; recombinant FAS-TE, OMFH fluorogenic substrate, fluorescence endpoint; inhibition, % at 15 µM; 360,000 compounds, 0.67% hits;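 active = compounds whose normalised, plate-corrected inhibition of enzyme fluorescence in the single-dose primary screen is 50% or more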;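 note: 0% = DMSO with enzyme and 100% = substrate without enzyme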
# * marks the source's active call; other numbers are inactive results; i = inactive; ? = inconclusive; nt = no result given; + = active, no number; ! = not confirmed by another sample. Rows were chosen to be rich in hits. Some 5.7% of all compounds tested hit in one or more screens of this group.
SMILES,rCAG RNA binder,NR3A LBD binder,Myeloid diff 2,MPTP block,FAS TE block
CC(C)c1c(C(=O)N/N=C/c2c[nH]c3ccccc23)nnn1-c1nonc1N,19.5,37.6*,i,1.3,5.5
CCC/C(=C1/c2ccccc2C(=O)N1c1ccccc1)c1ccc2[nH]ccc2c1,4.7,13.3*,i,4.3,43.3
Cc1nnc(N2C(=O)C(O)=C(C(=O)c3ccco3)C2c2ccc(C(C)(C)C)cc2)s1 (stereo not given),28.0,-0.9,+,-6.5,-15.7
Nc1nn(S(=O)(=O)c2ccccc2)cc1-c1cccc([N+](=O)[O-])c1,7.4,22.2*,i,0.1,24.2
COC(=O)c1ccc2nc(-c3ccc(C)cc3)c(Cc3ccccc3)n2c1,10.9,nt,nt,nt,nt
O=C(CN1C(=O)NC(Cc2ccccc2)C1=O)Nc1ccc(OC(F)(F)F)cc1 (stereo not given),1.0,15.2*,i,-0.2,3.2
Cc1ccsc1/C=N/NC(=O)c1nnn(-c2nonc2N)c1C(C)C,0.8,5.9,i,0.9,3.8
CC1=NN(c2ccccc2)C(c2ccco2)C1 (stereo not given),1.1,-1.0,i,-0.4,-5.3
O=C(OCc1c(F)cccc1Cl)c1cc([N+](=O)[O-])ccc1N1CCOCC1,-3.0,4.9,i,-1.5,37.4
CC(C)(C)OC(=O)NCCc1ccccc1/C=C/S(=O)(=O)NCc1ccccc1,2.5,nt,nt,nt,nt
C[C@H]1CN([C@@H](C)CO)S(=O)(=O)c2ccc(Br)cc2O[C@H]1CN(C)C(=O)CN(C)C,0.7,nt,i,-1.0,-8.9
CCCCNC(=O)c1ccc(CNc2c(N3CCC(C(=O)OCC)CC3)c(=O)c2=O)cc1,0.6,11.2*!,i,0.2,-8.1
OC(CNC1CCCCC1)CON=C1CCSc2c(Cl)cccc21 (stereo not given),13.5,nt,i,5.7,-6.1
COc1ccc(S(=O)(=O)N2CCN(Cc3ccccc3)CC2)cc1,-3.2,11.2*,i,-2.0,11.0
C/C(=N\NC(=O)c1ccc(Cl)c(Cl)c1)c1ccc(Br)s1,-1.0,-2.6,i,2.1,-0.7
Cc1[nH]c2ccccc2c1/C=N/NC(=O)C1CC1(c1ccccc1)c1ccccc1 (stereo not given),18.5,12.0*,i,4.8,36.7
COc1ccc(C(=O)Nc2ccc(S(=O)(=O)Nc3cc(C)nc(C)n3)cc2)cc1,5.5,-0.9,i,0.7,-2.9
CCCSc1nc(N2CCOCC2)c2c(c1C#N)CCCC2,2.4,18.7*,i,-3.2,43.6
O=C(CC1SC(N2CCCCC2)=NC1=O)Nc1ccc(C(=O)NCCc2ccc(F)cc2)cc1 (stereo not given),3.3,-0.2,+,-0.2,-5.7
CC(=O)Nc1cccc(-c2csc(Nc3cc(C)ccn3)n2)c1,12.4,10.0*,i,1.6,6.6
O=S(=O)(Nc1nc2c(s1)CCCC2)c1ccc2ccccc2c1,31.8,-6.5,i,-1.1,3.3
Cc1ccc(C(=O)c2oc3ccccc3c2NC(=O)c2cc(-c3cc(C)ccc3O)n[nH]2)cc1,8.9,22.3*,i,5.7,0.4
COc1ccccc1C(=O)Nc1ccc2c(c1)nc1n2CCN(C2CCCCC2)C1,8.5,0.0,+,0.2,2.5
O=C(NNS(=O)(=O)c1ccc(Br)cc1)c1sccc1-n1cccc1,6.4,13.8*,i,0.0,-0.6
O=C(Oc1ccc(Cl)cc1)N1CCCCC1,-3.0,0.6,i,3.0,-3.7
SMILES,rCAG RNA binder,NR3A LBD binder,Myeloid diff 2,MPTP block,FAS TE block
Cc1cccc(-c2cccc3c4c([nH]c23)[C@@H]2C[C@H](N(C)C(=O)Nc3ccccc3)[C@H]([C@H](C)O)CN2CC4)c1,6.4,nt,nt,nt,nt
O=C(OCCN=C1NS(=O)(=O)c2ccccc21)c1cccs1,-0.6,0.9,i,-1.4,-5.2
CC(=O)Nc1cccc(-c2ccnc3c2CC(C)(C(=O)NCCC(F)(F)F)O3)c1 (stereo not given),0.1,nt,+,-0.3,-1.4
Cc1ccc(C(=O)c2c3ccc([N+](=O)[O-])cc3[n+]([O-])n2CCCN)cc1,26.5,-0.8,?,6.5,-17.9
Nc1nonc1-n1nnc(C(=O)N/N=C/C=C/c2ccccc2)c1CSC1=NCCS1,13.7,16.3*,i,3.1,20.7
COc1ccc(CCNS(=O)(=O)c2cn(C)cn2)cc1OC,3.9,-1.6,+,-1.3,-2.9
COc1cc2c(cc1N/C=C(\C#N)c1nc(-c3ccccc3)cs1)oc1ccccc12,-3.8,0.6,+,-0.8,7.2
COc1cc(/C=C2\SC(=O)N(c3ccc(Cl)cc3)C2=O)cc([N+](=O)[O-])c1O,33.7,13.8*,i,1.5,25.2
Oc1ccc(C[C@H]2CN([C@@H](Cc3ccc(O)cc3)CN3CCC[C@@H]3CN3C(=S)NC[C@@H]3Cc3ccccc3)C(=S)N2CCc2ccccc2)cc1,12.8,nt,i,0.4,-55.2
CCOC(=O)C1=CCN(S(=O)(=O)c2ccc(Br)cc2)C1c1cccc(F)c1 (stereo not given),4.6,nt,nt,nt,nt
C[C@@H]1CN(c2ccc(N3CCN(C(=O)OC(C)(C)C)C[C@@H]3C)cc2C#N)C[C@H](C)O1,1.7,nt,nt,nt,nt
COc1ccc(C(=O)/C=C/Nc2cc(C)on2)c(OC)c1,0.8,30.9*,i,0.9,-3.0
CN(C)S(=O)(=O)c1ccc(C(=O)Nc2nnc(SCc3cccc4ccccc34)s2)cc1,8.3,26.1*,i,12.0,-3.3
O=C1C2CCCN2C(c2ccccc2)N1c1ccc(Cl)cc1 (stereo not given),-3.0,1.5,+,-1.1,-2.6
CCCN1CCc2c(sc(NC(=O)c3ccc(S(=O)(=O)N(C)c4ccccc4)cc3)c2C(N)=O)C1,nt,3.7,+,2.6,-21.1
Nc1ccn([C@@H]2O[C@H](C(=O)N3CCN(c4ccc(Cl)cn4)CC3)[C@@H](O)[C@H]2O)c(=O)n1,1.6,nt,i,-0.2,-1.2
Cc1cccc(-c2cccc3c4c([nH]c23)[C@@H]2C[C@H]3[C@@H](CN2CC4)[C@H](C)ON3C)c1,4.8,nt,nt,nt,nt
O=C(Nc1ccc(Oc2cccnc2)cc1)C1CCCCN1Cc1ccc(CO)o1 (stereo not given),-2.5,10.0*,i,-0.8,-5.8
COc1ccc(-n2nc3ccc(NS(C)(=O)=O)cc3n2)cc1Cl,18.4,21.7*,i,3.1,0.0
Cc1ccc(NC(=O)Cc2cccc(OC(F)F)c2)c(S(=O)(=O)N2CCOCC2)c1,2.7,nt,nt,nt,nt
COC(=O)C1=C(C)N(C)C(=NCC2CC2)NC1c1ccccc1 (stereo not given),1.8,nt,nt,nt,nt
CC(=O)Nc1ccc(NC(=O)c2ccc(-c3ccc([N+](=O)[O-])cc3)o2)cc1,2.4,12.0*,i,2.3,5.2
O=C(/C=N/O)Nc1ccc2sc3ccccc3c2c1,16.8,33.7*,i,5.9,-151.2
Cc1cc(C)c(C#N)c(N2CCN(Cc3ccccc3)CC2)n1,-5.7,-3.3,i,1.3,14.5
O=C(N/N=C/c1cccnc1)c1ccc(NC(=O)c2cccc(Cl)c2)cc1,2.2,12.3*,i,1.9,-4.5
COc1ccc(N2CCN(CCNS(=O)(=O)c3c(C(C)C)cc(C(C)C)cc3C(C)C)CC2)cc1,1.4,nt,nt,nt,nt
